From PubChem BioAssay
Calls of active or inactive are those of the source. Unless noted, how the calls were made is not given here.

Key:
[1] = HepG2 liver cancer cell viability effects, profiling panel, resazurin fluorescence, 24 h, PK04 Diversity Set (AID 1172); details: higher = more signal
[2] = basal S. cerevisiae growth modulation, no modifier, primary screen, OD600, strain BY4716, 24 h, basal condition (AID 1173); details: OD600, 24 h, higher = more signal, called active from +8 up or from −8 down
[3] = MM1S myeloma cell viability, profiling panel, resazurin fluorescence, basal, 24 h, PK04 Diversity Set (AID 1174); details: higher = more signal, called active from +8 up or from −8 down;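 further: MM1S multiple myeloma cell line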
[4] = biological target: Dihydroorotate dehydrogenase (quinone), mitochondrial (Plasmodium falciparum (isolate 3D7)) (UniProt Q08210); test: PfDHODH enzyme inhibitors, primary screen, biochemical, C-terminal His tag, absorbance 600 nm (AID 1175); details: DCIP absorbance 600 nm, higher = more signal, called active from +8 up or from −8 down;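 further: recombinant parasite enzyme with a five histidine tag at its C terminus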
[5] = P. aeruginosa biofilm formation inhibitors, primary screen, strain PAO1, LB-PBS medium, absorbance 600 nm (AID 1176); details: P. aeruginosa PAO1 growth/biofilm, A600, 12 h; higher = more signal
[6] = S. cerevisiae RM11-1a growth modifiers, primary screen, strain RM11-1a, OD600, basal, 24 h (AID 1177); details: OD600, 24 h, higher = more signal, called active from +8 up or from −8 down;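 further: cultures grown under basal conditions with no added stressor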
[7] = E. coli acrAB mutant growth effects, primary screen, E. coli filamentation inducers, strain DRC39, OD650, 24 h (AID 1178); details: higher = more signal, called active from +8 up or from −8 down;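 further: growth measured as culture turbidity by optical density at 650 nm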
[8] = E. coli acrAB mutant growth effects, primary screen, E. coli filamentation inducers, strain DRC39, OD650, 48 h (AID 1179);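 further: screen aims at cell division blockers that make cells filament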; details: E. coli DRC39 delta-acrAB growth, higher = more signal, called active from +8 up or from −8 down
[9] = RPMI8226 myeloma cell viability, profiling panel, resazurin fluorescence, basal, 24 h, PK04 Diversity Set (AID 1180); details: higher = more signal;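 further: RPMI8826 multiple myeloma cell line at 5000 cells per well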
[10] = biological target: E3 ubiquitin-protein ligase XIAP (Homo sapiens) (UniProt P98170); test: XIAP binders, primary screen, biophysical, small-molecule microarray, fluorescence 635 nm (AID 1181); details: small-molecule microarray binding, higher = more signal;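 further: score merges 667 nm emission and signal to noise over triplicate slides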
[11] = system: XIP peptide (Xip251-270) binding; test: small-molecule binders of XIP peptide, primary screen, biochemical, small-molecule microarray, fluorescence 635/667 nm, 0.1 µg/mL protein (AID 1182); details: fluorescent protein binding, 635 nm, higher = more signal, called active from +8 up or from −8 down
XIP peptide (Xip251-270) = test: small-molecule binders of XIP peptide, primary screen, biochemical, small-molecule microarray, fluorescence 635/667 nm, 0.5 µg/mL protein (AID 1183); details: small-molecule microarray binding, fluorescence 635 nm; higher = more signal
[12] = Plasmodium falciparum growth inhibition, primary screen, strain 3D7, DAPI fluorescence, 100 nL (AID 1184);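 further: parasites grown inside human red blood cells in medium with human serum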; details: P. falciparum 3D7 growth, 3 d, higher = more signal
[13] = biological target: Homeobox protein Hox-A13 (Mus musculus) (UniProt Q62424); test: inhibitors of HoxA13-DNA binding, primary screen, biochemical, fluorescence polarization, labeled oligonucleotide (AID 1185); details: 15 min, higher = more signal, called active from +8 up or from −8 down
[14] = inhibitors of hydroxyurea-induced Chk1 phosphorylation, primary screen, imaging, HeLa, phospho-Chk1 antibody, percent positive cells (AID 1186); details: hydroxyurea-induced phospho-Chk1 immunofluorescence imaging, higher = more signal
[15] = inhibitors of hydroxyurea-induced Chk1 phosphorylation, primary screen, imaging, HeLa, phospho-Chk1 nuclear intensity (AID 1187); details: hydroxyurea-induced phospho-Chk1 immunofluorescence imaging, higher = more signal

Dihydroorotate dehydrogenase (quinone), mitochondrial (Plasmodium falciparum (isolate 3D7)), sequence (Q08210 whole entry, looked up): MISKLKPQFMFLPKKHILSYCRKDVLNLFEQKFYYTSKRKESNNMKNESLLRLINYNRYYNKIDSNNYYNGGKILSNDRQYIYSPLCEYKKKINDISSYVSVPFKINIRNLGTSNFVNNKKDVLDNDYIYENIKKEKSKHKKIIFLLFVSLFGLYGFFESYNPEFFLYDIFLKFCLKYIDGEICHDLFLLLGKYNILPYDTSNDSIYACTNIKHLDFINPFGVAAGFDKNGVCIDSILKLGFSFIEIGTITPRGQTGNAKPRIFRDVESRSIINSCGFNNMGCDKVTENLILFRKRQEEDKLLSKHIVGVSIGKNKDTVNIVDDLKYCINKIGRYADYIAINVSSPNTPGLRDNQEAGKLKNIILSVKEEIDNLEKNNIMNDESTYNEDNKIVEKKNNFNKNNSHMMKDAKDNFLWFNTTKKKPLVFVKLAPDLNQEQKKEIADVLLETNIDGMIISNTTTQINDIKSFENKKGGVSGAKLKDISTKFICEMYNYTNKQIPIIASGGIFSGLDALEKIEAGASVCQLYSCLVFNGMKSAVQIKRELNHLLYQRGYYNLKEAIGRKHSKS
Homeobox protein Hox-A13 (Mus musculus), sequence (Q62424 whole entry, looked up): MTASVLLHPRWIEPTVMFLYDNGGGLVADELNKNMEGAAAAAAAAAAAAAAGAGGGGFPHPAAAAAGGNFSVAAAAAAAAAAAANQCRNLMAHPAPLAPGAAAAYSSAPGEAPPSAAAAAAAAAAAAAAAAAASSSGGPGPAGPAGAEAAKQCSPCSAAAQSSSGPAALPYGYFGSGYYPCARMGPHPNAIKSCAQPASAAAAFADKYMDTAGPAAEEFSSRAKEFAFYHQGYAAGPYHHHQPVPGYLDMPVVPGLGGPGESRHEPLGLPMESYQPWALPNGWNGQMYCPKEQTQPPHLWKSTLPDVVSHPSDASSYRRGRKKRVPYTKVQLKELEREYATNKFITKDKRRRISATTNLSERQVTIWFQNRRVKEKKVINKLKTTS
E3 ubiquitin-protein ligase XIAP (Homo sapiens), sequence (P98170 whole entry, looked up): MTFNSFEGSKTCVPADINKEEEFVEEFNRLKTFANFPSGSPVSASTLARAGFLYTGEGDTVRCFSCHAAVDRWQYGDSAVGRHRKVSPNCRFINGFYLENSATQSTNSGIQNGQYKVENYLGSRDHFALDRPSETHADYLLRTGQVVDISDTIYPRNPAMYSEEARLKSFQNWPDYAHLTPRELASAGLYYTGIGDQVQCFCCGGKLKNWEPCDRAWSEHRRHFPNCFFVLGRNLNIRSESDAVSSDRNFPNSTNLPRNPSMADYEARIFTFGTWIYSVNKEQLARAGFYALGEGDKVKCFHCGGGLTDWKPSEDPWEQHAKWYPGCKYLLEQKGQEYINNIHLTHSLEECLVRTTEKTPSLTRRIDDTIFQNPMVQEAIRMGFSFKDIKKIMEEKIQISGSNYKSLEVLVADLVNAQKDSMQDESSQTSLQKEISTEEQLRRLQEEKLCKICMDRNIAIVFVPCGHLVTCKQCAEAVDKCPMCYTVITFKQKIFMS

O=C(NCCN1CCOCC1)[C@@H]1c2ccccc2C(=O)N(Cc2cc(C(F)(F)F)cc(C(F)(F)F)c2)[C@H]1c1ccc(CO)cc1
z-score [1]: -0.731 | z-score [2]: 0.164 (inactive) | z-score [3]: 0.0896 (inactive) | composite z-score [4]: 0.434 (inactive) | z-score [5]: 0.224 (inactive) | z-score [6]: 0.842 (inactive) | z-score [7]: 1.06 (inactive) | z-score [8]: 0.321 (inactive) | z-score [9]: 0.0838 | composite z-score [10]: -0.242 | composite z-score [11]: 0.532 (inactive) | composite z-score (XIP peptide (Xip251-270)): 0.304 | z-score [12]: -1.27 | z-score [13]: -4 (inactive) | z-score [14]: -0.24 (inactive) | z-score [15]: -0.268 (inactive)

O=C1O[C@H](c2ccccc2)[C@H](c2ccccc2)N2[C@H]1[C@@H](C(=O)N1CCN(c3ncccn3)CC1)[C@]1(C(=O)Nc3ccc(C#CC4=CCCCC4)cc31)[C@H]2c1ccccc1OCCO
z-score [1]: -0.476 | z-score [2]: 1.4 (inactive) | z-score [3]: -1.49 (inactive) | composite z-score [4]: -0.0965 (inactive) | z-score [5]: 1.78 (inactive) | z-score [6]: 1.29 (inactive) | z-score [7]: -0.873 (inactive) | z-score [8]: -1.05 (inactive) | z-score [9]: -1.77 | composite z-score [10]: 0.0547 | composite z-score [11]: 0.263 (inactive) | composite z-score (XIP peptide (Xip251-270)): 0.938 | z-score [12]: -2.09 | z-score [13]: 1.87 (inactive) | z-score [14]: 0.28 (inactive) | z-score [15]: 0.188 (inactive)

COC(=O)C(CC#Cc1ccc2c(c1)[C@]1(C(=O)N2)[C@H](c2ccccc2OCCO)N2[C@H](c3ccccc3)[C@H](c3ccccc3)OC(=O)[C@H]2[C@@H]1C(N)=O)C(=O)OC
z-score [1]: -1.55 | z-score [2]: 0.858 (inactive) | z-score [3]: -9.28 (active) | composite z-score [4]: -2.77 (inactive) | z-score [5]: 1.18 (inactive) | z-score [6]: 1.77 (inactive) | z-score [7]: -0.0371 (inactive) | z-score [8]: -0.156 (inactive) | z-score [9]: -7.42 | composite z-score [10]: 0.0223 | composite z-score [11]: 0.945 (inactive) | composite z-score (XIP peptide (Xip251-270)): 0.787 | z-score [12]: -2.24 | z-score [13]: -2.21 (inactive) | z-score [14]: 0.202 (inactive) | z-score [15]: 0.555 (inactive)

COc1cc2c(cc1O)C(c1cccs1)N(Cc1cccc(OC(F)(F)F)c1)CC2 (centres undefined)
z-score [1]: -0.688 | z-score [2]: -3.07 (inactive) | z-score [3]: -1.11 (inactive) | composite z-score [4]: -4.69 (inactive) | z-score [5]: -0.0623 (inactive) | z-score [6]: -0.728 (inactive) | z-score [7]: -0.0378 (inactive) | z-score [8]: 1.14 (inactive) | z-score [9]: -1.93 | composite z-score [10]: 0.171 | composite z-score [11]: 1.78 (inactive) | composite z-score (XIP peptide (Xip251-270)): 0.775 | z-score [12]: -1.9 | z-score [13]: -2.17 (inactive) | z-score [14]: -1.02 (inactive) | z-score [15]: -2.12 (inactive)
